Reference: the supplement of paper PMC10338343
± gives the standard deviation.

These sequences were tested on MILI (PIWIL2) piRISC loaded with piRNA #1 (26 nt) (assay: pre-steady-state target cleavage rate (min^-1); guide: piRNA #1 5'p-UGAGGUAGUAGGUUGUAUAGUAUCCA; MIWI and MILI are mouse PIWI proteins and EfPiwi is from a freshwater sponge; tags in brackets are library labels; higher = faster piRNA-guided slicing of the target). Conditions: auxiliary factor: 500 nM mouse GTSF1.
How it was run: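 At 33 °C in HEPES–potassium acetate buffer, a transcribed, DNA-blocked target RNA library […] was exposed for 0–8 or 0–960 min to 1 nM active affinity-purified piRISC carrying a single synthetic guide, with or without 500 nM GTSF1 partner protein. Uncleaved targets were sequenced and normalised to depth and to weakly complementary targets. With three trials pooled and k3 capped at 0.0001 min^-1, a burst-and-steady-state fit produced the pre-steady-state cleavage rate.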
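Also: 1 nM active piRISC with 0.1 nM target library at 33 °C single turnover.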

Sequence | pre-steady-state target cleavage rate
GGAGACCUUACUAUACAACCUACUCACCUCA | 0.17 ± 0.018
GGAGACCUAUCUAUACAACCUACUACUCUCA | 0.194 ± 0.021
GGAGACCAUACAAUACAACCUACUUCCUCA | 0.125 ± 0.016
GGAGACCUUAGUAUACAACGUACUACCUCA | 0.0124 ± 0.0037
GGAGACCUUACUAAACAACGUACUACCUCA | 0.015 ± 0.0024
GGAGACCUAUGAAUACAACCUGCUACCUCA | 0.00274 ± 0.0027
GGAGACGUUACUUUACAACCUACUACCUCA | 0.141 ± 0.01
GGAGACGAUACUUUACAACCUACUACCACA | 0.2 ± 0.025
GGAGACCUAUGAUAUGUACCUAGUUCCUCA | < 0.0001
GGAGACCUAUGAUAACAACCUACUGCCUCA | 0.00428 ± 0.0031
GGAGACCUAUCUAAACAACCUACUACCACA | 0.0926 ± 0.013
GGAGACCUAUGAUUCAACCUACUACCUCA | 0.0177 ± 0.0042
GGAGACCUAUGAUAUGAACCUACAACCACA | < 0.0001
GGAGACCUAUGAAUACAACCUACAACCUCA | 0.0078 ± 0.0029
GGAGUGGAUACAAUUCAACCUACUACCUCA | 0.178 ± 0.0092
GGAGUGGAUACUAUACAACCUACUACCAGA | 0.034 ± 0.0071
GGAGACCUAACUAUACAACCUACAUGCUCA | 0.0479 ± 0.022
GGAGACCUAUGAAUACGACCUACUACCUCA | 0.00583 ± 0.0037
GGAGACCUAAGUAUACAACCUACAACCUCA | 0.0483 ± 0.0084
GGAGACCUAUGAAUACAUCCUACUAGCUCA | 0.00797 ± 0.0028
GGAGACCUAUGAAUACAACCUAUUACCUCA | 0.00604 ± 0.003
GGAGACCUAUGUAACAACCUACUACCUCA | 0.0402 ± 0.0057
GGAGACCUAUGAAUACAUCCUACUACCUGA | 0.00353 ± 0.002
GGAGACCUAUGUAUACAACCUUCUACCUCA | 0.00351 ± 0.0017
